Inconclusive results are not listed. Calls of active or inactive are those of the source. The calls were made as follows: active = hit-call score of the fitted dose curve at least 0.9, where 1 is the maximum; inconclusive = response in the unintended direction; inactive = score below 0.9.

Read-out in this assay: ABC Transporter (ABCB1), ABCB1 (gene 5243)
The assay is described as follows: CLD_ABCB1_6hr: CellzDirect (CLD) Gene Expression Assay for ABC Transporter (ABCB1) at 6 hours (AID 2283659).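 Also: hits raise ABCB1 transcript above the DMSO vehicle baseline.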 On the procedure: CLD_6hr is a cell-based, multiplexed-readout assay that uses hepatocyte, a human liver primary cell, with measurements taken at 6 hours after chemical dosing in a 96-well plate.CLD_ABCB1_6hr is one of 16 assay component(s) measured or calculated from the CLD_6hr assay. It is designed to make measurements of mRNA induction, a form of inducible reporter, as detected with chemiluminescence signals by Quantitative Nuclease Protection Assay (qNPA) technology.Data from the assay component CLD_ABCB1_6hr was analyzed at the endpoint, CLD_ABCB1_6hr, in the positive analysis fitting direction relative to DMSO as the negative control and baseline of activity. Using a type of inducible reporter, gain-of-signal activity can be used to understand changes in the reporter gene as they relate to the gene ABCB1. Furthermore, this assay endpoint can be referred to as a primary readout. To generalize the intended target to other relatable targets, this assay endpoint is annotated to the transporter intended target family, where subfamily is ABC transporter.
Human hepatocyte cultures were treated daily for two consecutive days with fresh dosing solutions containing appropriate concentrations of the 320 ToxCast chemicals (chemical identities were blinded to CellzDirect and other ToxCast collaborators), vehicle control (0.2% DMSO), and positive control inducers as summarized in Table 1. Due to the large number of treatment groups and chemicals examined, the ToxCast chemicals were divided into two groups (spanning two independent cultures of hepatocytes from separate donor preparations (Hu778: ToxCast plates 1 and 2; Hu776: ToxCast plates 3 and 4). Each preparation of human hepatocyte cultures was treated with respective vehicle control, medium only control, set of six positive controls/reference chemicals for the five hepatic receptor pathways, and a subset of eight of the ToxCast chemicals (indoxacarb, pyrithiobac-sodium, norflurazon, cyhalofop-butyl, methomyl, thiram, acetochlor, and propiconazole). These replicate data, coupled with internal replicates designed within the blinded ToxCast chemical library, provided additional data to evaluate interindividual differences between hepatocyte preparations and their potential impact on chemical profiles.Cell morphology and integrity were evaluated using phase-contrast microscopy as an indicator of hepatocyte cell health (Tyson & Green, 1987). Cultures for each treatment group (i.e., media, vehicle [0.2% DMSO], positive control inducers [multiple concentrations], and the ToxCast chemicals [multiple concentrations]) were observed and cell morphology was assessed relative to vehicle control cultures at each harvest time point (0, 6, 24, or 48 h). […] Images were evaluated at the conclusion of the study to assess changes in cell integrity and account for the effects of chemical exposure on uncharacteristic changes in concentration-dependent gene expression profiles. The results from these determinations of apparent cytotoxicity were annotated (yes/no) alongside the corresponding qNPA data for reference.At the conclusion of each treatment period, hepatocyte cultures (96-well) were washed with 1 volume of HBSS, lysed by addition of 25 ul ArrayPlate lysis buffer (HTG, Tucson, AZ), and 70 ul/well of Denaturation Oil, denatured by incubation at 95C for 10 min, and frozen at approximately -70C until analysis by nuclease protection assay (qNPA) (Roberts et al., 2007). For qNPA analysis, cell lysates were thawed at 50C for approximately 30 min, qNPA probes were added, and samples were incubated at 95C for 10 min to begin the detection process by denaturing the target RNA, dissociating the duplexes and secondary structure hybridization. At the conclusion of the hybridization period, S1 nuclease reagent was added to each sample to digest all nonprotected nucleotides at 50C for 60-90 min. […]
With `C=CCC1=C(C)C(OC(=O)C2C(C=C(C)C)C2(C)C)CC1=O` (configuration not stated), the outcome was inactive.
The same measure for `COC(=O)c1ccccc1C(=O)OC`: “inactive”.
`N#Cc1nn(-c2c(Cl)cc(C(F)(F)F)cc2Cl)c(N)c1S(=O)C(F)(F)F` (configuration not stated): the result was inactive.
The result for `CCOP(=S)(OCC)SCn1c(=O)oc2cc(Cl)ccc21` reads “inactive”; that for `CCCC1COC(Cn2cncn2)(c2ccc(Cl)cc2Cl)O1` (configuration not stated), “inactive”; that for `CC1COC(Cn2cncn2)(c2ccc(Oc3ccc(Cl)cc3)cc2Cl)O1` (configuration not stated), “inactive”.
`CCOc1cc(Oc2ccc(C(F)(F)F)cc2Cl)ccc1[N+](=O)[O-]`: the outcome was inactive.
For the compound `CCCCOC(=O)c1ccccc1C(=O)OCCCC`, the compound was called inactive.
The same measure for `CCNc1nc(Cl)nc(NC(C)C)n1`: “inactive”.
Consider `C=CCC1=C(C)[C@@H](OC(=O)[C@@H]2[C@@H](C=C(C)C)C2(C)C)CC1=O`, for which the compound was called inactive.
With `CCOC(=O)CC(SP(=S)(OC)OC)C(=O)OCC` (configuration not stated), the compound was classed as inactive.
Turning to `Cc1ccc(-c2c(Cl)nc(C#N)n2S(=O)(=O)N(C)C)cc1`, the compound was classed as inactive.
For the compound `N#Cc1cc(Br)c(O)c(Br)c1`, the compound was classed as inactive.
On to `COc1cnc(OC)n2nc(NS(=O)(=O)c3c(OCC(F)F)cccc3C(F)(F)F)nc12`, for which the result was inactive.
With `COP(=S)(OC)Oc1nc(Cl)c(Cl)cc1Cl`, the result was inactive.
As for `OC(c1ccc(Cl)cc1)(c1cncnc1)c1ccccc1Cl` (configuration not stated), the call was inactive.
Regarding `COc1nc(C)nc(NC(=O)NS(=O)(=O)c2ccccc2CCC(F)(F)F)n1`, the compound was classed as inactive.
The same measure for `Oc1ccccc1-c1ccccc1`: “inactive”; for `CN(C)C(=S)SSC(=S)N(C)C`: “inactive”.
With `CCCCNC(=O)n1c(NC(=O)OC)nc2ccccc21`, the call was inactive.
Regarding `COC(=O)C(C)Oc1ccc(Oc2ccc(Cl)cc2Cl)cc1` (configuration not stated), the compound was classed as inactive.
Take `CCCN(CCC)c1c([N+](=O)[O-])cc(S(N)(=O)=O)cc1[N+](=O)[O-]`: the compound was classed as inactive.
As for `CO/C=C(/C(=O)OC)c1ccccc1Oc1cc(Oc2ccccc2C#N)ncn1`, the call was inactive.
Take `COc1nc(C)nc(NC(=O)NS(=O)(=O)c2ccccc2Cl)n1`: the compound was called inactive.
Consider `Cc1cc(Cl)ccc1OCC(=O)O`, for which the compound was classed as inactive.
Consider `CCOC(=O)C(Cl)Cc1cc(-n2nc(C)n(C(F)F)c2=O)c(F)cc1Cl` (configuration not stated), for which the compound was classed as inactive.
Consider `N#CC(CCc1ccc(Cl)cc1)(Cn1cncn1)c1ccccc1` (configuration not stated), for which the compound was classed as inactive.
Consider `CCCCNC(=O)OCC#CI`, for which the call was inactive.
The result for `COc1ccc(C(c2ccc(OC)cc2)C(Cl)(Cl)Cl)cc1` reads “inactive”.
Consider `COc1nc(NC(C)C)nc(NC(C)C)n1`, for which the result was inactive.
As to `Cc1c(F)c(F)c(COC(=O)C2C(/C=C(\Cl)C(F)(F)F)C2(C)C)c(F)c1F` (configuration not stated), the result was inactive.
As to `O=C(O)COc1nc(Cl)c(Cl)cc1Cl`, the compound was called inactive.

The values are drawn from PubChem BioAssay (EPA / NIEHS).
